This is an account of results in PubChem BioAssay AID2685 (National Center for Advancing Translational Sciences (NCATS), 2010).

Structures are written as SMILES. Screen size: about 320,000 compounds; about 2,100 (0.66%) were called active. Roughly 53% stayed inconclusive and do not appear here. Calls come from the whole dose curve; as a rule, active = well fitted inhibition curve with a large enough effect in the signal ratio, with a control signal flat (not every such curve was filed as active); inconclusive = small, poorly fitted or top-dose-only effect, or effect the other way, or a change in a side signal; inactive = flat fitted curve, though single readings scatter; the % refers to the signal ratio. Only a selection was taken, and actives are over-represented in it overall.
Potency is the fitted concentration of half-maximal effect.

A short description of the assay: qHTS Assay for Lipid Storage Modulators in Drosophila S3 Cells.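 For cell number change: cells counted by Cell Tracker Red CMTPX staining in the red channel.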 The note with it: BODIPY lipid droplet fluorescence, 18-24 h, cells fed with added oleic acid; cell number change: measured here: cell count max response; series mostly up to 46.1 µM. The method, boiled down: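 Drosophila S3 cells got compounds at several concentrations plus oleic acid (400 uM solution). Laser-scanning cytometry with 488 nm excitation read lipid droplets at 500-530 nm and cells at 575-640 nm. Percent activity was relative to 20 uM Triacsin C.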
`C=CCn1c(O)c(C(C)=NC2CCN(Cc3ccccc3)CC2)c(=O)[nH]c1=O`: the Potency result is “inactive” and the cell number change was 4.94%.

As for `Cc1cc(OC(C)C(=O)NCC(O)c2ccccc2)c2c3c(c(=O)oc2c1)CCC3` (configuration not stated), the Potency result was “inactive”.

Turning to `N#Cc1ccc(Cn2cc(C=O)c3ccccc32)cc1`, the Potency result is “inactive” and the cell number change is 15.7%.

Regarding `O=C1NC(=O)N(c2ccc3c(c2)OCO3)C(=O)/C1=C\c1ccsc1`, the Potency result is “inactive” and the cell number change was -1.9%.

`CCCCn1c(=O)c(C(=O)NCCc2ccccc2)c(O)c2ccccc21`: the Potency entry was “inactive” and the cell number change amounted to -5.77%.

For the compound `Cn1c(O)c(C=NC2CCN(Cc3ccccc3)CC2)c(=O)n(C)c1=O`, the Potency entry was “inactive” and the cell number change is 0.664%.

With `CCCCOC(=O)C1=C(N)OC2=C(C(=O)CC(C)(C)C2)[C@]12C(=O)N(C)c1ccccc12`, the Potency result was “inactive” and the cell number change was found to be -14.5%.

As for `COc1ccc(C(=O)N2CCCC2=O)cc1`, the Potency entry was “inactive” and the cell number change worked out at 11.9%.

`CCC12CN3CCN(CC(C3)/C1=N\O)C2`: the Potency entry was “inactive” and the cell number change came to -11.3%.

As for `COc1ccc(C(=O)C(C)(C)NO)cc1`, the Potency is 3.26 µM (active) and the cell number change is -1.48%.

Consider `CCCCOC(=O)C1=C(N)OC2=C(C(=O)CCC2)[C@]12C(=O)N(C)c1ccccc12`, for which the Potency is 5.17 µM (active) and the cell number change is -3.29%.

For `CC(C)C12CN3CCN(CC(C3)/C1=N\O)C2`, the Potency is 6.51 µM (active) and the cell number change is -1.85%.

Regarding `Cc1cc(OCC(=O)NCc2ccncc2)c2c3c(c(=O)oc2c1)CCC3`, the Potency entry is “inactive” and the cell number change worked out at -10.8%.

Turning to `CC(=NC1CCN(Cc2ccccc2)CC1)c1c(O)n(C)c(=O)n(C)c1=O`, the Potency was 29.1 µM (active) and the cell number change is 4.54%.

As for `COc1ccc(C(=O)C23CN4CN(CN(C4)C2)C3)cc1`, the Potency result is “inactive” and the cell number change was 4.85%.

Regarding `C=CCn1c(O)c(C(C)=NCc2ccc3c(c2)OCO3)c(=O)[nH]c1=O`, the Potency entry is “inactive” and the cell number change is 5.5%.

Take `Cc1cc(O)c2c(c1)C(=O)C13C(=C2O)C(=O)[C@H]2[C@@H](O)[C@@H]1[C@H]1[C@H](O)[C@@H]3C(=O)C3=C(O)c4c(O)cc(C)cc4C(=O)C312` (some centres not stated): the Potency was 9.2 µM (active) and the cell number change was 19.8%.

For the compound `Cc1ccc(N)c(C(=O)c2ccccc2)c1`, the Potency result is “inactive” and the cell number change is -2.37%.

As for `CC12CN3CCN(CC(C3)/C1=N/NC(N)=O)C2`, the Potency entry is “inactive” and the cell number change was 0.944%.

`CNC(=S)N1CCN(CCN=Cc2c(O)n(-c3ccc(C)cc3)c(=S)[nH]c2=O)CC1`: the Potency entry was “inactive” and the cell number change is 1%.

In the case of `C=CCn1c(O)c(C(CC)=NCCN2CCN(C(=S)NC)CC2)c(=O)[nH]c1=O`, the Potency result was “inactive” and the cell number change is -0.0083%.

Turning to `CCN1C[C@]2(C)CC[C@H](O)[C@]34C1[C@H](C[C@H]23)[C@@]1(O)C[C@H](OC)[C@H]2C[C@@H]4[C@@H]1C2O` (some centres not stated), the Potency result is “inactive” and the cell number change was -19.2%.

Take `CCOC(=O)C1=C(N)OC2=C(C(=O)CCC2)[C@]12C(=O)N(CC(N)=O)c1ccccc12`: the Potency entry is “inactive” and the cell number change stood at 1.37%.

`C/C(=N\NC(=S)Nc1ccccc1)c1c(O)n(C)c(=O)n(C)c1=O`: the Potency result was “inactive”.

In the case of `COC1CCCCC1NCCc1ccccc1` (configuration not stated), the Potency entry was “inactive” and the cell number change was determined as -9.24%.

Regarding `CC(=O)c1cc(C(C)=O)c(C)[n+](C)c1C`, the Potency result was “inactive” and the cell number change worked out at 12.6%.

Regarding `Cc1cc(OCC(=O)NCC(O)c2ccccc2)c2c3c(c(=O)oc2c1)CCC3` (configuration not stated), the Potency is 20.6 µM (active) and the cell number change was -16.3%.
